Screens (PubChem)
Only some compounds are listed: those with a hit (about 12% of all), similar ones and a draw of the others.
G9a block: qHTS Assay for Inhibitors of Histone Lysine Methyltransferase G9a; Potency, µM (titrated, usually from 102 µM), actives largely listed as inhibitors; Histone-lysine N-methyltransferase EHMT2 (Homo sapiens), Q96KQ7; actives 8.8% (n = 350,000); G9a H3K9 monomethylation, AlphaScreen, 2 h; AID 504332, 2011; note: nearly all actives have a fitted effect of over 75% in size
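Compounds were preincubated with 20 nM G9a for 15 min, after which biotinylated H3K9 peptide (500 nM) and SAM (20 uM) started a 2 h room-temperature reaction. Monomethylated product was quantified by antibody-based AlphaScreen chemiluminescence.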
TDP1 block: qHTS Assay for Inhibitors of Tyrosyl-DNA Phosphodiesterase (TDP1) | Tyrosyl-DNA phosphodiesterase 1 (Homo sapiens), Q9NUW8 | recombinant TDP1, AlphaScreen DNA substrate cleavage | Potency, µM (highest dose often 130 µM), most hits filed as inhibitors | actives 0.28% (n = 350,000) | AID 485290, 2010; note: nearly all actives have a fitted effect of over 40% in size
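Compounds were preincubated with Tdp1 (1 nM final) for 15 min at room temperature before substrate (15 nM final) started a 5 min reaction; beads (10 ug/ml final) were then added for 10 min before AlphaScreen detection.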
Sfp PPTase inh: qHTS Assay for Inhibitors of Bacillus subtilis Sfp phosphopantetheinyl transferase (PPTase) | 4'-phosphopantetheinyl transferase ffp (Bacillus subtilis), Q9F4F7 | Biochemical Sfp PPTase activity, qHTS | Potency, µM, usual class: inhibitors | actives 3.5% (n = 310,000);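 note: the enzyme is Sfp with the accession as filed and its product quenches rhodamine fluorescence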
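Step 1, compound plus 15 nM Sfp-PPTase, 15 min, room temperature. Step 2, add rhodamine-CoA (5 uM) and BHQ-2-YbbR (12.5 uM). Step 3, read 525/598 nm fluorescence at 0 and 30 min.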
BAZ2B inh: qHTS Assay for Inhibitors of BAZ2B. AlphaScreen BAZ2B-H3K14Ac peptide displacement. Potency, µM (doses to about 114 µM), usual class: inhibitors. actives 4.4% (n = 360,000); note: nearly all actives have a fitted effect of over 60% in size
Target sequence (Q9UIF8 whole entry, looked up): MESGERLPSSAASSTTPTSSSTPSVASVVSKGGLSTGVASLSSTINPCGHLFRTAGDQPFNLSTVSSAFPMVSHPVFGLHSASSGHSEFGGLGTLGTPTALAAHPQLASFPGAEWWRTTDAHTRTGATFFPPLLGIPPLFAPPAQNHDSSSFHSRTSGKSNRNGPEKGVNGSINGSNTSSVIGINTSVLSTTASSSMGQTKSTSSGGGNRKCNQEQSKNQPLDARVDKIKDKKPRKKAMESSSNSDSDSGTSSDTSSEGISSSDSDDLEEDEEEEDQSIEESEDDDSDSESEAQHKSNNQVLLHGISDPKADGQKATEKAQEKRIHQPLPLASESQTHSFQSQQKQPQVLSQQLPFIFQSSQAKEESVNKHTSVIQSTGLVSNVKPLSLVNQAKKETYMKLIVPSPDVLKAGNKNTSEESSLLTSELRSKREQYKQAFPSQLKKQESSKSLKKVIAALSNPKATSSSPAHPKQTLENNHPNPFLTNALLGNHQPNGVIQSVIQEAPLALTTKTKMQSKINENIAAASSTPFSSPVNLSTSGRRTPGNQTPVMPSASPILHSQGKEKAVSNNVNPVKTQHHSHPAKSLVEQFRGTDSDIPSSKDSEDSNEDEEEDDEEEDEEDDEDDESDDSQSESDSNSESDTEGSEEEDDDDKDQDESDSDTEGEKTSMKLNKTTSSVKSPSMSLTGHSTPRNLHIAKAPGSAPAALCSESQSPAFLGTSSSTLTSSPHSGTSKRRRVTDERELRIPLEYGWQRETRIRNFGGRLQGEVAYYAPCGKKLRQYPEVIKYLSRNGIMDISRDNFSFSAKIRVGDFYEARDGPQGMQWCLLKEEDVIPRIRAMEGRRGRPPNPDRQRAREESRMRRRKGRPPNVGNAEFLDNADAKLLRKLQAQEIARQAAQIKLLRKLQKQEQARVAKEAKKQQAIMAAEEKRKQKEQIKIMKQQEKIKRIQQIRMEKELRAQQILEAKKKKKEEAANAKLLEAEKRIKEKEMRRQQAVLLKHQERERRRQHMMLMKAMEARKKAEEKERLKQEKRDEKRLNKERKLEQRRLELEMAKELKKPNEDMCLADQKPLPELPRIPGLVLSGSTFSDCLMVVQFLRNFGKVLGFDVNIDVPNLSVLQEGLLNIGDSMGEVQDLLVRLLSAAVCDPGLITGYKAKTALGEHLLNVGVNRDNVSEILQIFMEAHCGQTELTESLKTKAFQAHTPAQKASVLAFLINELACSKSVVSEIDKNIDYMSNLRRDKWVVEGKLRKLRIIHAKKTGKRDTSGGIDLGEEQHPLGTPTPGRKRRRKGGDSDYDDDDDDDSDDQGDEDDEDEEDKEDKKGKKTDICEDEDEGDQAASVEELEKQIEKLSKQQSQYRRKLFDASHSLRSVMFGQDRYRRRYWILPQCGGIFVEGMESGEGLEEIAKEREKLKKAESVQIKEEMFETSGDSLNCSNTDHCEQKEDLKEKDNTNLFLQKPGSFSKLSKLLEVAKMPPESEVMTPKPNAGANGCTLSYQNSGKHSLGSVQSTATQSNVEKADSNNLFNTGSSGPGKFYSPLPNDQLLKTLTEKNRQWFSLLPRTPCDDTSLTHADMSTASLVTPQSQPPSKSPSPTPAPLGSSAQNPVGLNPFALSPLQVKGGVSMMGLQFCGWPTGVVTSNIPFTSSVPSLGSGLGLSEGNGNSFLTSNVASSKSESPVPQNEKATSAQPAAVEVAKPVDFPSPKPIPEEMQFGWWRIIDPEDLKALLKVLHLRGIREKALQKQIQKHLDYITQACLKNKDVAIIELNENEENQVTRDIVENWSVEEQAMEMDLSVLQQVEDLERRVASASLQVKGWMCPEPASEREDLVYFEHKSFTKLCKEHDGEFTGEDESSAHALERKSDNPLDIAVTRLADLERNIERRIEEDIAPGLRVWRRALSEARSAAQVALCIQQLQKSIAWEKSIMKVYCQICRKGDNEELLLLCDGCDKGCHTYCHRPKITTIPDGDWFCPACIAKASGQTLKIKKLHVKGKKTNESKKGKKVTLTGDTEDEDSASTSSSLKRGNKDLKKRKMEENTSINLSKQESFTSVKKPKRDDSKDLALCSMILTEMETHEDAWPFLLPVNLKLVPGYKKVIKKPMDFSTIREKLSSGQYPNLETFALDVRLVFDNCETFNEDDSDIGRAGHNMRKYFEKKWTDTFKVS
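In this displacement format the biotinylated H3(5-23) peptide acetylated at Lys14 serves as ligand at 50 nM, with BAZ2B at 50 nM in PBS pH 7.4 containing 0.01% Tween-20. Donor and acceptor beads are 10 ug/mL final.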
HP1b binding inh: HTS for Inhibitors of HP1-beta Chromodomain Interactions with Methylated Histone Tails | Potency, µM (series often up to 114 µM), hits mostly inhibitors | Chromobox protein homolog 1 (Homo sapiens), P83916 | AID 540317, 2011 | AlphaScreen HP1-beta / biotin-H3K9me3 peptide binding | actives 0.56% (n = 390,000); note: nearly all actives have a fitted effect of over 70% in size
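Compound inhibition of the preformed complex between 50 nM HP1-beta and 50 nM biotinylated H3K9me3 peptide was read by AlphaScreen. Buffer was PBS pH 7.4 with 0.01% Tween-20. Incubations ran 30 min at room temperature, with 10 ug/mL donor/acceptor beads.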
JMJD2A Tudor: qHTS Assay for Inhibitors of JMJD2A-Tudor Domain; Potency, µM (series often up to 114 µM), most hits filed as inhibitors; Lysine-specific demethylase 4A (Homo sapiens), O75164; AlphaScreen JMJD2A-Tudor / H3K4me3 peptide binding; actives 4.4% (n = 390,000); note: nearly all actives have a fitted effect of over 50% in size
Large screens that a line does not name were inactive. Calls come from the whole dose curve; as a rule, active = well fitted curve in the direction sought with a large enough effect; inconclusive = small, poorly fitted or top-dose-only effect, or another doubt; inactive = no such curve, though single readings can be large; an effect the other way counts as inactive or inconclusive.

COc1ccc(-c2cc(-c3ccc(O)cc3)nc(N)c2C#N)cc1OC	Sfp PPTase inh inconclusive
COCCOC(=O)C(CC(=O)O)NCc1ccco1 (stereo not drawn)	Sfp PPTase inh inconclusive, JMJD2A Tudor inconclusive (no result: G9a block)
Cc1cc(N=NC(=O)c2ccccc2)ccc1O	G9a block inconclusive, Sfp PPTase inh 50µM, BAZ2B inh inconclusive
CCN1CCCC1CNCC(O)COc1ccc(C(C)(C)C)cc1C (stereo not drawn)	G9a block inconclusive, TDP1 block inconclusive, BAZ2B inh inconclusive, JMJD2A Tudor 1.6µM
COC(=O)CCC(=O)OC1(C)C(=O)C2=CN(Cc3ccccc3)C(c3ccc(OC)cc3)=CC2=C(Br)C1=O (stereo not drawn)	HP1b binding inh inconclusive, JMJD2A Tudor inconclusive (no result: G9a block, BAZ2B inh)
Cc1nc(C)c(C(=O)C2=C(O)C(=O)N(CCN(C)C)C2c2cccs2)s1 (stereo not drawn)	none
CCOc1ccc(/C=N/NC(=O)Cn2ccnc2C)cc1	none (no result: TDP1 block)
CCOC(=O)c1cc(-c2ccccc2)n(CCC(=O)O)c1C	none
COc1ccc(-c2cn3c(C)c(C(=O)NCCN4CCOCC4)sc3n2)cc1	G9a block 40µM, BAZ2B inh inconclusive, JMJD2A Tudor inconclusive
O=C(CSc1ncc(-c2ccc(F)cc2)n1Cc1ccco1)Nc1ccc2c(c1)OCO2	G9a block inconclusive, BAZ2B inh 11µM, JMJD2A Tudor 45µM
Brc1ccccc1/C=N/Nc1ccc2ccccc2n1	Sfp PPTase inh 39.8µM
Cc1ccc(OCC(O)CNC2CCCC2)c(C)c1 (stereo not drawn)	none (no result: G9a block, TDP1 block)
COc1cccc(C(=O)Nc2cccc(-c3cn4ccsc4n3)c2)c1OC	BAZ2B inh inconclusive (no result: Sfp PPTase inh)
Cc1cc(C)n2nc(SCC(=O)c3cc(C)n(-c4cc(C)on4)c3C)nc2n1	G9a block 50µM, Sfp PPTase inh inconclusive, BAZ2B inh inconclusive
Cc1ccc(C(=O)Nc2nc3nc(-c4ccccc4)cc(=O)n3[nH]2)cc1	G9a block inconclusive, TDP1 block 44.7µM, BAZ2B inh inconclusive
Cc1ccccc1NC1c2ccccc2C(=O)N1Cc1ccco1 (stereo not drawn)	G9a block 45µM, Sfp PPTase inh 28µM, BAZ2B inh inconclusive
CCNc1ncc2nc(-c3cc(F)cc(F)c3)c(=O)n(C3CC3)c2n1	none (no result: TDP1 block, BAZ2B inh, HP1b binding inh, JMJD2A Tudor)
Cc1cc(C)n(CCc2nc3c4ccccc4nc(N4CCN(c5ccccc5F)CC4)n3n2)n1	none (no result: Sfp PPTase inh)
COc1ccc(C2C(C(=O)c3sc(C)nc3C)=C(O)C(=O)N2CCN2CCOCC2)cc1 (stereo not drawn)	G9a block inconclusive, JMJD2A Tudor 50.1µM
COc1cc(CNCc2ccncc2)cc(OC)c1OC	none (no result: TDP1 block)
CN(C)/C=N/C(=S)Nc1ccc(Cl)cc1Cl	none
CC(C)(C)NC(=O)COC(=O)CNC(=O)C1CCCCC1	none (no result: G9a block, Sfp PPTase inh, BAZ2B inh)
Cc1ccc2c(c1)c1c(c(=O)n(Cc3ccccc3)c(=O)n1Cc1cccc(C(F)(F)F)c1)n2C	none (no result: Sfp PPTase inh)
COc1ccc(-c2noc(CN3CCC(Cc4ccccc4)CC3)n2)cc1	none
CC1CN(C(=S)NC(=O)c2ccc([N+](=O)[O-])cc2)CC(C)O1 (stereo not drawn)	G9a block 39.8µM
COc1ccc(C2C(C(=O)c3ccc(C)o3)=C(O)C(=O)N2CC2CCCO2)cc1OC (stereo not drawn)	BAZ2B inh inconclusive (no result: G9a block)
Fc1ccc(OCc2nn[nH]n2)c(F)c1	none (no result: G9a block)
CCn1nnc2cc(C(=O)Nc3ccc(C)c(Cl)c3)ccc21	none (no result: Sfp PPTase inh)
OC(CNCCc1ccc(C(F)(F)F)cc1)COc1cccc2ccccc12 (stereo not drawn)	Sfp PPTase inh 25µM
